Calls of active or inactive are those of the source. How the source made its calls: active means hit-call score of the fitted dose curve at least 0.9, where 1 is the maximum; inactive means score below 0.9.
Columns and labels:
[1] = read-out: TIMP metallopeptidase inhibitor 2 (TIMP2), TIMP2 (gene 7077); experiment: BSK_KF3CT_TIMP2: BioMAP Diversity Plus: KF3CT Assay for TIMP metallopeptidase inhibitor 2 (TIMP2) Biomarker Activity (AID 2283071); conditions: primary human keratinocytes with fibroblasts; actives raise or lower the signal
Method in brief: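 Keratinocyte–fibroblast co-culture, 24 h exposure; TIMP-2 ELISA, DMSO-normalised bidirectional fit. Parallel SRB (0.1%, TCA-fixed, 560 nm) total-protein staining gauges cytotoxicity.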

[2] = read-out: Transforming growth factor beta 1 (TGFb1), TGFB1 (gene 7040); experiment: BSK_KF3CT_TGFb1: BioMAP Diversity Plus: KF3CT Assay for Transforming growth factor beta 1 (TGFb1) Biomarker Activity (AID 2283072); conditions: primary human keratinocytes with fibroblasts; actives raise or lower the signal
Method in brief: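 Signal changes in either direction, relative to DMSO, define activity here. TGF-b1 is read by ELISA from a human keratinocyte-fibroblast co-culture 24 h post-dose.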

[3] = read-out: C-C motif chemokine 2 (Homo sapiens) (UniProt P13500); experiment: BSK_KF3CT_MCP1: BioMAP Diversity Plus: KF3CT Assay for Monocyte Chemoattractant Protein 1 (MCP1/CCL2) Biomarker Activity (AID 2283073); conditions: primary human keratinocytes with fibroblasts; actives raise or lower the signal
Method in brief: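 ELISA readout of MCP-1 after 24 h chemical dosing of a human skin primary co-culture of keratinocytes and foreskin fibroblasts. Activity was fitted in both directions against DMSO.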

[4] = read-out: Matrix Metallopeptidase 9 (MMP9), MMP9 (gene 4318); experiment: BSK_KF3CT_MMP9: BioMAP Diversity Plus: KF3CT Assay for Matrix Metallopeptidase 9 (MMP9) Biomarker Activity (AID 2283074); conditions: primary human keratinocytes with fibroblasts; actives raise or lower the signal;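 on AC50: MMP9 protein level quantified by ELISA in the co-culture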
Method in brief: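 Human keratinocyte/foreskin fibroblast co-culture; compound added; 24 h; MMP-9 by ELISA; bidirectional fit vs DMSO baseline.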

CD40, CD40 (gene 958) [5] = experiment: BSK_LPS_CD40: BioMAP Diversity Plus: LPS Assay for CD40 Biomarker Activity (AID 2283076); conditions: primary human HUVEC with PBMC; actives raise or lower the signal
Method in brief: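 Cells were dosed, incubated 24 h, then assayed for CD40 by ELISA. Gain or loss of signal was analysed relative to DMSO controls. The culture paired human umbilical vein endothelium with peripheral blood mononuclear cells.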

[6] = read-out: E-selectin (Homo sapiens) (UniProt P16581); experiment: BSK_LPS_Eselectin: BioMAP Diversity Plus: LPS Assay for Eselectin Biomarker Activity (AID 2283077); conditions: primary human HUVEC with PBMC; actives raise or lower the signal
Method in brief: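 Primary human vascular co-culture (endothelium plus PBMC) was dosed with chemical, then E-selectin quantified by ELISA at 24 h. Endpoint values derive from bidirectional curve fitting relative to DMSO.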

[7] = read-out: Interleukin-8 (IL8), CXCL8 (gene 3576); experiment: BSK_LPS_IL8: BioMAP Diversity Plus: LPS Assay for Interleukin-8 (IL8) Biomarker Activity (AID 2283078); conditions: primary human HUVEC with PBMC; actives raise or lower the signal
Method in brief: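 Readout is IL-8 by ELISA, taken 24 h after compounds were added to LPS-stimulated endothelial/PBMC co-cultures. Both increases and decreases relative to DMSO control were scored through bidirectional fitting.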

[8] = BSK_LPS_SRB: Viability Assessment in the BioMAP Diversity Plus: LPS Assay (AID 2283079); conditions: primary human HUVEC with PBMC;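 further: total protein by sulforhodamine B absorbance as a cytotoxicity measure; measured one day after compound addition; fitted in both directions against DMSO so loss or gain of signal counts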
Method in brief: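 Readout is SRB absorbance at 560 nm (0.1% stain, TCA-fixed parallel cultures) as a total-protein cytotoxicity measure. Cells: primary human umbilical vein endothelium plus peripheral blood mononuclear cells, 24 h after chemical exposure; DMSO served as baseline.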

[9] = read-out: Interleukin-1 alpha (IL1a), IL1A (gene 3552); experiment: BSK_LPS_IL1a: BioMAP Diversity Plus: LPS Assay for Interleukin-1 alpha (IL1a) Biomarker Activity (AID 2283080); conditions: primary human HUVEC with PBMC; actives raise or lower the signal
Method in brief: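 ELISA read-out of IL-1 alpha from a human primary vascular co-culture (endothelium plus PBMC) under LPS, sampled 24 hours post-dosing. Activity was fitted in both directions relative to DMSO controls.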

[10] = read-out: Monocyte Chemoattractant Protein-1 (MCP1), CCL2 (gene 6347); experiment: BSK_LPS_MCP1: BioMAP Diversity Plus: LPS Assay for Monocyte Chemoattractant Protein-1 (MCP1) Biomarker Activity (AID 2283081); conditions: primary human HUVEC with PBMC; actives raise or lower the signal;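 on AC50: secreted MCP-1 protein quantified by ELISA in culture supernatant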
Method in brief: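 Human endothelial–PBMC co-cultures were dosed with chemical, then LPS-driven MCP-1 levels were quantified by ELISA at 24 h. Activity in either direction was fitted versus DMSO negative control.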

[11] = read-out: Macrophage colony-stimulating factor (MCSF), CSF1 (gene 1435); experiment: BSK_LPS_MCSF: BioMAP Diversity Plus: LPS Assay for Macrophage colony-stimulating factor (MCSF) Biomarker Activity (AID 2283083); conditions: primary human HUVEC with PBMC; actives raise or lower the signal
Method in brief: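 ELISA readout of M-CSF after 24 h compound exposure in a human endothelial/PBMC co-culture. Activity, in either direction, is fitted relative to DMSO vehicle.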

[12] = read-out: Tissue Factor, F3 (gene 2152); experiment: BSK_LPS_TissueFactor: BioMAP Diversity Plus: LPS Assay for Tissue Factor Biomarker Activity (AID 2283084); conditions: primary human HUVEC with PBMC; actives raise or lower the signal
Method in brief: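 ELISA signal for cell-surface Tissue Factor (CD142) was read 24 h after compound dosing of an LPS-stimulated human endothelial–PBMC primary co-culture. Gain or loss of signal was scored relative to DMSO.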

[13] = read-out: Tumor necrosis factor (Homo sapiens) (UniProt P01375); experiment: BSK_LPS_TNFa: BioMAP Diversity Plus: LPS Assay for Tumour Necrosis Factor alpha (TNFa) Biomarker Activity (AID 2283085); conditions: primary human HUVEC with PBMC; actives raise or lower the signal
Method in brief: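 Primary human vascular co-culture of HUVEC and PBMC; TNFa ELISA 24 h after treatment, analysed as increase or decrease relative to DMSO control.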

[14] = read-out: Vascular cell adhesion molecule 1 (VCAM1), VCAM1 (gene 7412); experiment: BSK_LPS_VCAM1: BioMAP Diversity Plus: LPS Assay for Vascular cell adhesion molecule 1 (VCAM1) Biomarker Activity (AID 2283086); conditions: primary human HUVEC with PBMC; actives raise or lower the signal
Method in brief: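 Primary human vascular co-culture (umbilical vein endothelium plus PBMC) stimulated with LPS received chemical; 24 h later VCAM-1 was read by ELISA. Overt cytotoxicity was assessed by sulforhodamine B staining of parallel cultures at the same time point.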

CD38, CD38 (gene 952) = experiment: BSK_SAg_CD38: BioMAP Diversity Plus: SAg Assay for CD38 Biomarker Activity (AID 2283087); conditions: primary human HUVEC with PBMC; actives raise or lower the signal
Method in brief: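 Fluorescence ELISA of cell-surface CD38 served as the read-out, with either increase or decrease fitted against DMSO controls. Cells were a human umbilical vein endothelium plus PBMC co-culture under SEB/TSST-1 stimulation, measured 24 h after dosing.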

CD40, CD40 (gene 958) [15] = experiment: BSK_SAg_CD40: BioMAP Diversity Plus: SAg Assay for CD40 Biomarker Activity (AID 2283088); conditions: primary human HUVEC with PBMC; actives raise or lower the signal
Method in brief: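 Compounds were dosed onto a human primary endothelial–PBMC co-culture, and after 24 h CD40 was quantified by ELISA using a fluorescence signal. Activity in either direction was fitted relative to DMSO.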

CD69, CD69 (gene 969) = experiment: BSK_SAg_CD69: BioMAP Diversity Plus: SAg Assay for CD69 Biomarker Activity (AID 2283089); conditions: primary human HUVEC with PBMC; actives raise or lower the signal;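 on AC50: cell surface CD69 protein quantified by ELISA with fluorescence detection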
Method in brief: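 HUVEC co-cultured with PBMC were dosed with chemical, and CD69 was measured by ELISA with fluorescence read-out 24 h later. Bidirectional curve fitting used DMSO as negative control and activity baseline.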

[16] = read-out: Monocyte Chemoattractant Protein-1 (MCP1), CCL2 (gene 6347); experiment: BSK_SAg_MCP1: BioMAP Diversity Plus: SAg Assay for Monocyte Chemoattractant Protein-1 (MCP1) Biomarker Activity (AID 2283090); conditions: primary human HUVEC with PBMC; actives raise or lower the signal
Method in brief: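 MCP-1 levels in the endothelial–PBMC SAg co-culture were quantified by ELISA at 24 h post-dosing; both increases and decreases versus DMSO scored. Cytotoxicity monitored by SRB total protein in parallel cultures.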

[17] = BSK_LPS_PGE2: BioMAP Diversity Plus: LPS Assay for Prostaglandin E2 (PGE2) Biomarker Activity (AID 2283082); conditions: primary human HUVEC with PBMC; actives raise or lower the signal
Method in brief: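 Endpoint derived from bidirectional curve fitting versus DMSO of ELISA-measured PGE2 in LPS-stimulated human primary vascular co-culture (HUVEC with PBMC) harvested at 24 h.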

[18] = read-out: urokinase plasminogen activator (uPA), PLAU (gene 5328); experiment: BSK_KF3CT_uPA: BioMAP Diversity Plus: KF3CT Assay for urokinase plasminogen activator (uPA) Biomarker Activity (AID 2283075); conditions: primary human keratinocytes with fibroblasts; actives raise or lower the signal
Method in brief: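 ELISA readout of uPA, analyzed for signal gain or loss relative to DMSO, from a human primary keratinocyte–foreskin fibroblast co-culture measured 24 h after chemical treatment.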

Measured: AC50

E-selectin (Homo sapiens), sequence (P16581 whole entry, looked up): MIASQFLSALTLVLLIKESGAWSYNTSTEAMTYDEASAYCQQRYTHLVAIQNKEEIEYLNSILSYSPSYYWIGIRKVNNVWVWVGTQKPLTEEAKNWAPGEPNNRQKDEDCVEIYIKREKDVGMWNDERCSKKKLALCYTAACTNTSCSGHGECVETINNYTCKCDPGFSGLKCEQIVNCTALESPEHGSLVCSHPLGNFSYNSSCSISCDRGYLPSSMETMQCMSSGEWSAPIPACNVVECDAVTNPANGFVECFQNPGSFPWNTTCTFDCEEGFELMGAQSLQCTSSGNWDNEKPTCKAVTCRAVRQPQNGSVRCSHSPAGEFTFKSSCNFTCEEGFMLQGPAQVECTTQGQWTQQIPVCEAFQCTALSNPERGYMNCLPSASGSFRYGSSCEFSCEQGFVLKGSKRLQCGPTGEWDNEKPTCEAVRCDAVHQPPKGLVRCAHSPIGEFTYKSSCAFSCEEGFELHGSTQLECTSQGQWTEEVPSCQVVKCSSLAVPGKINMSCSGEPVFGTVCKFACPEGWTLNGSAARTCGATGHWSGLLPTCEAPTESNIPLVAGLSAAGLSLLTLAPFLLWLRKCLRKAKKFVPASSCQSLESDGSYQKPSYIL
Tumor necrosis factor (Homo sapiens), sequence (P01375 whole entry, looked up): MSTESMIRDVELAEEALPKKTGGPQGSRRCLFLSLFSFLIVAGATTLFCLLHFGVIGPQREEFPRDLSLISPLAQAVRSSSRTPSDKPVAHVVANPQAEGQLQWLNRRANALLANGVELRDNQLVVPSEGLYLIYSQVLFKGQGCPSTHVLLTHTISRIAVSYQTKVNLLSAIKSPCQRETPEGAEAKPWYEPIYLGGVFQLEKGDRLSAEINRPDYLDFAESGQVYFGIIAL

c1ccc(C2CO2)cc1 (stereo not given)
inactive: [1] | [2] | [3] | [4] | CD40, CD40 (gene 958) [5] | [6] | [7] | [8] | [9] | [10] | [11] | [12] | [13] | [14] | CD38, CD38 (gene 952) | CD40, CD40 (gene 958) [15] | CD69, CD69 (gene 969) | [16]

ClC1=C(Cl)C2(Cl)C3C(Cl)C=CC3C1(Cl)C2(Cl)Cl (stereo not given)
inactive: [17]
active: [1] 24.6 µM | [2] 14 µM | [3] 14.6 µM | [4] 13.8 µM | CD40, CD40 (gene 958) [5] 30.9 µM | [6] 30.6 µM | [7] 31.6 µM | [8] 29.5 µM | [9] 30 µM | [10] 31.4 µM | [11] 29.5 µM | [12] 32.2 µM | [13] 33.5 µM | [14] 33.7 µM | CD38, CD38 (gene 952) 32.6 µM | CD40, CD40 (gene 958) [15] 25.7 µM | CD69, CD69 (gene 969) 31.8 µM | [16] 31.6 µM

Clc1ccc(C(c2ccc(Cl)cc2)C(Cl)(Cl)Cl)cc1
inactive: [17]
active: [1] 11.7 µM | [2] 14.8 µM | [3] 12.7 µM | [4] 11 µM | [18] 20.1 µM | CD40, CD40 (gene 958) [5] 20 µM | [6] 31.7 µM | [7] 27.4 µM | [8] 28.9 µM | [10] 33.1 µM | [11] 19.5 µM | [12] 38.7 µM | [13] 24.8 µM | [14] 28.7 µM | CD40, CD40 (gene 958) [15] 23.2 µM | CD69, CD69 (gene 969) 25.5 µM | [16] 30 µM
